# High-throughput results from PubChem.
# Shown are actives, neighbours in structure and some others; about 1.2% of the full set was active somewhere.
# Vc quorum ag: inducers of Vibrio cholerae quorum light production without autoinducers, primary screen, BH1578 luxS cqsA deficient, single point; V. cholerae BH1578 lux reporter, luminescence, 6 h; activation, % at 18.7 µM; 350,000 tested, 0.16% active; AID 588436, 2011; in the data active = activation mostly above about 9.7%, no sharp cut-off; inconclusive = no clear call, values can overlap the other calls; inactive = mostly below about 3.7%
# Mtb bLac sens: beta-lactam sensitization of Mtb H37Rv, H37Rv; AID 434955, 2010; M. tuberculosis H37Rv growth with meropenem, percent inhibition; 330,000 tested, 0.27% active; inhibition, % at 25 µM; call rule not given here;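 also: growth measured after seven days incubation then overnight dye step; 0% = bacteria only wells and 100% = bacteria with antibiotic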
# ugtP null kill: growth inhibition of ugtP-null S. aureus, primary screen, RN4220 ugtP deletion, OD600. 16 h. growth inhibition, % (test concentration not listed). 330,000 tested, 0.54% active; in the data active = growth inhibition above about 68%;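 also: plate controls were untreated wells for no effect and antibiotic for full effect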
# RN4220 kill: growth inhibition of S. aureus RN4220, primary screen, OD600 | 16 h | inhibition, % (no concentration beside the values) | 330,000 tested, 0.33% active | AID 1259311, 2017; in the data active = inhibition above about 85%;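 also: plate controls were untreated cells for no effect and reference antibiotic for full effect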
# PfHsp40 yeast: rescue of yeast from PfHsp40 toxicity, primary screen, S. cerevisiae, ATP luminescence. S. cerevisiae expressing PfHsp40, growth rescue. growth rescue, % at 12.5 µM. 340,000 tested, 0.68% active; in the data active = growth rescue above about 28%, passing the limit was not always enough; inconclusive = no clear call, values can overlap the other calls;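 also: yeast W303a lacking pdr1 and pdr3 grown in galactose medium; growth measured after three days at 30 °C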
# * marks the source's active call; other numbers are inactive results; i = inactive; ? = inconclusive; . = not tested or not shown; + = active, no number.
SMILES,Vc quorum ag,Mtb bLac sens,ugtP null kill,RN4220 kill,PfHsp40 yeast
C(=NN1CCOCC1)c1nc(-c2ccccc2)n2ccccc12,.,.,5.1,5.3,.
Cc1ccc2ccc3cccc4ccc1c2c34,-0.4,63.2,100.4*,-7.7,-0.5
COc1ccc(Cc2nnc(SCC(=O)N(C)CC(=O)Nc3ccc(C)cc3)o2)cc1,28.5*,2.1,1.8,5.7,-1.1
COc1ccc(SCC(C)CN2CCC(C)CCC2=O)cc1 (stereo unspecified),.,.,3.6,8.8,.
Cn1cnc([N+](=O)[O-])c1S(=O)(=O)Oc1ccc(Cl)cc1,-1.0,.,42.6,34.2,232.8*
Nc1ncnc2c(C3OC(CO)C(O)C3O)scc12 (stereo unspecified),i,.,.,.,144.8*
COc1ccc(OC)c(C(C)NC(C)=O)c1 (stereo unspecified),5.9,7.8,-1.4,0.6,0.7
COc1ccc2c(c1)C1C=CCC1C(c1cc3c(cc1Br)OCO3)N2 (stereo unspecified),-0.5,15.3,55.9,-8.2,67.8*
CCOC(=O)C1C2COc3ccccc3C2N2C(=O)N(c3ccccc3)C(=O)[C@]12C (stereo partly specified),.,.,2.3,5.0,.
C[C@H]1C[C@H]2[C@@H]3CCC4=CC(=O)C=C[C@]4(C)[C@@]3(F)[C@@H](O)C[C@]2(C)[C@@]1(O)C(=O)CO,-0.8,-2.8,.,.,-1.4
CCc1ccc(OCc2n[nH]c(=S)n2Cc2ccccc2)cc1,i,-5.1,-1.6,12.6,101.2*
CC1CN(C(C)CO)C(=O)c2cccc(NS(=O)(=O)c3ccc(Cl)cc3)c2OC1CN(C)CC1CCCCC1 (stereo unspecified),.,.,3.7,2.2,.
C#CCSc1nnnn1-c1ccc(OCC)cc1,606.8*,2.3,6.5,4.2,0.3
CN1C(=O)C(O)(CC(=O)C=Cc2ccco2)c2cc(Br)ccc21 (stereo unspecified),.,.,0.1,6.8,.
CSCc1cc(N(C)c2ccccc2)nc(-c2ccccc2)n1,i,7.4,88.2*,-0.4,0.7
COc1ccc(N(CC(=O)NN=Cc2cc(OC)ccc2OC)S(=O)(=O)c2ccccc2)cc1,.,.,-2.1,0.9,.
Cc1ccc(S(=O)(=O)Nc2ccc3c(c2)CC(=O)N(C(C)CO)CC(C)C(CN(C)S(=O)(=O)c2ccccc2)O3)cc1 (stereo unspecified),.,.,0.3,4.3,.
O=c1c2ccccc2[nH]c(=S)n1CC1CCCO1 (stereo unspecified),-0.9,5.0,-0.6,-0.4,0.9
CCOC1OC(C(=O)Nc2ccccc2)=CC(C2CC2)C1CCCO (stereo unspecified),.,.,-10.2,7.3,.
Cc1csc2nc(CNS(=O)(=O)c3ccc4c(c3)OCCO4)cn12,-1.1,-2.7,24.1,29.9,63.0*
CCc1cc(-c2[nH]ncc2-c2ccc([N+](=O)[O-])cc2)c(O)cc1OC,i,-2.7,8.5,-4.6,360.2*
COc1ccc(-c2cc(C(=O)N3CCN(S(=O)(=O)c4ccccc4)CC3)[nH]n2)cc1,-0.4,?,32.1,-3.7,1.2
CCOC(=O)c1ccc(N2N=C(C)/C(=C/C=C/c3ccco3)C2=O)cc1,i,-20.5,-18.2,0.6,0.0
Cc1cccc(/C=C/C(=O)c2ccc([N+](=O)[O-])o2)c1,i,99.8,.,.,-2.1
Cn1cnc([N+](=O)[O-])c1S(=O)(=O)Oc1cccc2ccccc12,i,.,91.1*,52.4,?
SMILES,Vc quorum ag,Mtb bLac sens,ugtP null kill,RN4220 kill,PfHsp40 yeast
CCN1C(=O)C2C(c3ccc(C)cc3)N3C(=O)N(c4ccccc4)C(=O)[C@@]3(C)C2C1=O (stereo partly specified),.,.,4.2,6.1,.
COc1ccc(OCC(=O)N2CCN(C(=O)COc3ccc(Br)cc3)CC2)cc1,.,?,23.2,-4.3,1.3
O=c1[nH]c(=S)ccn1C1OC(CO)C(O)C1O (stereo unspecified),-0.5,90.2,5.4,3.3,-0.3
CCCC=NNC(=O)c1cccc(Br)c1,.,.,-2.2,-0.3,.
O=C1CCN(CCc2ccccc2)CCN1C(COc1ccccc1)c1ccccc1 (stereo unspecified),.,.,0.7,1.5,.
O=C(NN=Cc1ccc(Br)o1)C1COc2ccccc2O1 (stereo unspecified),.,.,0.7,-0.4,.
S=c1[nH]nc(-c2ccco2)n1-c1ccc(Br)cc1,i,-10.0,9.0,1.6,42.7*
Cc1ccc(C=Nn2c(-c3ccncc3)n[nH]c2=S)o1,.,.,6.1,5.6,.
C=CC[C@@H](Cc1ccc(F)cc1)C(=O)OC[C@@H]1CCCN1C(=O)[C@H](CC=C)CC(=O)N(CCO)Cc1ccccc1,i,2.4,.,.,36.6*
Cc1cccc(C=CC(=O)c2ccc([N+](=O)[O-])o2)c1,.,.,100.4*,100.7*,.
